Drawing on PubChem BioAssay (Tox21), this text covers Potency for 18 molecules.

Assay [1] in a line: A CellTox Green Cytotoxicity Assay to monitor cytotoxicity in HepG2 cells - 0 hour (AID 1224882). Note: nearly all actives have a fitted effect of over 35% in size. The method, boiled down:
(§1)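 HepG2 cells, 600/well, preincubated 5 h with CellTox Green dye, then exposed to Tox21 compounds in DMSO at 37 C for up to 40 h. Dead-cell DNA fluorescence read at the indicated time point.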

Assay [2] is described as follows: A CellTox Green Cytotoxicity Assay to monitor cytotoxicity in HepG2 cells - 32 hour (AID 1224883). Note: nearly all actives have a fitted effect of over 50% in size. Note: potency is the fitted concentration of half-maximal effect. The method in brief: as §1
Assay [3] is described as follows: A CellTox Green Cytotoxicity Assay to monitor cytotoxicity in HEK293 cells - 8 hour (AID 1224884). Note: nearly all actives have a fitted effect of over 35% in size. The method, boiled down:
(§2)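 HEK293 cells, 600/well, were preincubated 5 hours and then exposed to compounds at 37 C for up to 40 hours. A cell-impermeant cyanine dye staining dead-cell DNA was read by fluorescence at 0, 8, 16, 24, 32 and 40 h time points.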

Assay [4] can be described thus: qHTS RealTime-Glo MT Cell Viability Assay in HepG2 cells - 16 hour (AID 1224885). Note: nearly all actives have a fitted effect of over 50% in size. Note: potency is the fitted concentration of half-maximal effect. The method in brief: (§3)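 HepG2 suspension premixed with RealTime-Glo reagents is plated at 600 cells per well and left 5 h at 37 C/5% CO2. Compounds in DMSO then go in, and bioluminescence reflecting viable cell number is recorded over 40 h.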
(In qHTS, concentration-response curves come from the screen itself.)

The nature of assay [5]: qHTS RealTime-Glo MT Cell Viability Assay in HEK293 cells - 24 hour (AID 1224886). Note: nearly all actives have a fitted effect of over 50% in size. Note: potency is the fitted concentration of half-maximal effect. The method, boiled down: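 Reads taken at 0, 8, 16, 24, 32 and 40 h from the same wells. HEK293 cells (600/well) carried RealTime-Glo reagents from seeding, with compound added after a 5 h settle at 37 C.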
A short description of assay [6]: qHTS RealTime-Glo MT Cell Viability Assay in HEK293 cells - 8 hour (AID 1224887). Note: nearly all actives have a fitted effect of over 50% in size. Note: potency is the fitted concentration of half-maximal effect. The method in brief:
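600 cells/well were plated with the nonlytic NanoLuc/prosubstrate reagent, pre-incubated 5 h, then given 23 nL of compound in DMSO. Incubation at 37 C for 40 h, with luminescence from viable-cell-reduced substrate read repeatedly from 0 h.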

Assay [7] can be described thus: A CellTox Green Cytotoxicity Assay to monitor cytotoxicity in HEK293 cells - 16 hour (AID 1224888). Note: nearly all actives have a fitted effect of over 35% in size. Note: potency is the fitted concentration of half-maximal effect. The method in brief:
as §2

Assay [8] is described as follows: qHTS RealTime-Glo MT Cell Viability Assay in HepG2 cells - 0 hour (AID 1224889). Note: nearly all actives have a fitted effect of over 50% in size. The method in brief:
as §3

A short description of assay [9]: A CellTox Green Cytotoxicity Assay to monitor cytotoxicity in HepG2 cells - 8 hour (AID 1224890). Note: nearly all actives have a fitted effect of over 45% in size. The method, boiled down: as §1
Assay [10] is described as follows: A CellTox Green Cytotoxicity Assay to monitor cytotoxicity in HEK293 cells - 32 hour (AID 1224881). Note: nearly all actives have a fitted effect of over 40% in size. Note: potency is the fitted concentration of half-maximal effect. The method in brief:
as §2

Several values for one entry are separate records, joined by “and”; a condition that tells them apart may be missing. Equal entries are not always repeated. Unmarked numbers belong to inactive results. Results filed as inconclusive are left out. Activity calls are given as the source filed them. Calls come from the whole dose curve; as a rule, active = well fitted curve in the direction sought with a large enough effect in the repeat runs; inconclusive = weak or mixed curves; inactive = no such curve, though single readings can be large; an effect the other way counts as inactive or inconclusive.

Consider `Oc1ccc2[nH]cc(CCCCN3CC=C(c4ccccc4)CC3)c2c1`, for which the Potency result in [1], in assay [3], in assay [4], in assay [7], in assay [8] and in assay [9] was “inactive” in each case. Further, the values for the Potency in assay [2], in assay [5] and in assay [6] were 23.9 µM (active), 19 µM (active) and 8.49 µM (active), respectively.
For the molecule `CCO/N=C(\CC)C1=C(O)CC(c2c(C)cc(C)cc2C)CC1=O` (stereo not given), the Potency entry in assay [10], in [1], in assay [3], in assay [4] and in assay [7] was “inactive” in each case.
For the molecule `Cc1cccc(Cc2cnc[nH]2)c1C`, the Potency entry in assay [10], in assay [3], in [4], in [5], in assay [6] and in assay [7] was “inactive” in each case.
Regarding `S=C=NCCc1ccccc1`, the Potency in assay [10] and in [5] was 49.1 µM (active) throughout. In addition, the Potency result in assay [1], in assay [3], in [4], in assay [7], in [8] and in [9] was “inactive” each time.
In the case of `Nc1cc(Cl)ccc1Cl`, the Potency result in assay [1], in [2], in assay [3], in assay [4], in assay [5] and in assay [6] was “inactive” throughout. Further, the Potency entry in assay [7], in [8] and in [9] was “inactive” in each case.
`Nc1ccccc1-c1ccccc1`: the Potency result in [1], in assay [2], in assay [3], in assay [4], in assay [5] and in assay [6] was “inactive” each time. Further, the Potency entry in [7], in assay [8] and in assay [9] was “inactive” each time.
Turning to `O=c1c2ccccc2c(=O)c2c1cc(Cl)c1[nH]c3c([nH]c12)c(Cl)cc1c(=O)c2ccccc2c(=O)c13`, the Potency result in assay [1], in assay [2], in assay [3], in [4], in [5] and in assay [6] was “inactive” each time. Moreover, the Potency result in [7], in assay [8] and in assay [9] was “inactive” throughout.
Turning to `COc1ccc2c3c1O[C@H]1[C@H](O)CC[C@H]4[C@@H](C2)N(C)CC[C@@]341`, the Potency result in assay [1], in assay [2], in assay [3], in [4], in assay [5] and in assay [6] was “inactive” in each case. Further, the Potency entry in assay [7], in [8] and in assay [9] was “inactive” in each case.
`C[C@]12CC[C@H]3[C@@H](CCC4=CC(=O)CC[C@@H]43)[C@@H]1CC[C@@H]2OC(=O)CCc1ccco1`: the Potency entry in [1], in assay [2], in [3], in assay [4], in [5] and in assay [6] was “inactive” each time. For the same molecule, the Potency entry in assay [7], in [8] and in [9] was “inactive” in each case.
Consider `CO/N=C(\C(=O)OC)c1ccccc1CO/N=C(\C)c1cccc(C(F)(F)F)c1`, for which the Potency entry in [10], in assay [1], in assay [3], in [4] and in [7] was “inactive” in each case.
As for `CCC[CH2][Sn]([CH2]CCC)([O]C(C)=O)[O]C(C)=O`, the Potency in [10] was 0.392 µM (active); in assay [4], 0.554 µM (active); in assay [5], 0.0879 µM (active); in [7], 4.4 µM (active). The Potency entry in [1], in assay [3], in assay [8] and in [9] was “inactive” throughout.
In the case of `C#CCC1=C(C)C(OC(=O)C2C(C=C(C)C)C2(C)C)CC1=O` (stereo not given), the Potency entry in assay [10], in assay [1], in [3], in assay [4], in assay [7] and in assay [8] was “inactive” each time. The Potency result in assay [9] is “inactive”.
`C[C@]12Cc3cn[nH]c3C[C@@H]1CC[C@@H]1[C@@H]2CC[C@@]2(C)[C@H]1CC[C@]2(C)O`: the Potency result in assay [10], in assay [1], in [3], in assay [4], in [6] and in assay [7] was “inactive” each time. The Potency result in [8] and in assay [9] was “inactive” throughout.
`CC[N+]1(CC)CCC(OC(=O)C(O)(c2ccccc2)c2ccccc2)C1` (stereo not given): the Potency result in assay [1], in assay [2], in [3], in [4], in assay [5] and in assay [6] was “inactive” throughout. For the same molecule, the Potency entry in [7] and in [8] was “inactive” throughout.
For the molecule `Clc1ccc(C(c2ccc(Cl)cc2)C(Cl)Cl)cc1`, the Potency entry in assay [1], in [2], in assay [3], in assay [4], in assay [7] and in assay [8] was “inactive” throughout. In assay [9], the Potency result was “inactive”. In addition, the Potency was 44.4 µM (active) and 43.6 µM (active) in assay [5]; 44.4 µM (active) and 38.9 µM (active) in assay [6].
Regarding `c1csc(-c2ccc(-c3cccs3)s2)c1`, the Potency entry in assay [1], in [2], in [3], in [4], in assay [5] and in assay [6] was “inactive” in each case. Also, the Potency entry in assay [7], in [8] and in assay [9] was “inactive” in each case.
For `N#Cc1c[nH]cc1-c1cccc2c1OC(F)(F)O2`, the Potency entry in assay [10], in assay [1], in assay [3], in assay [4], in assay [7] and in assay [8] was “inactive” in each case.
As to `CC1(C)[C@H](/C=C2\CCSC2=O)[C@@H]1C(=O)OCc1coc(Cc2ccccc2)c1`, the Potency entry in assay [10], in assay [1], in [3], in assay [7], in assay [8] and in [9] was “inactive” throughout. Also, the Potency in assay [6] was 38.9 µM (active).
